Only some compounds are listed: those with a hit (about 1.3% of all), similar ones and a draw of the others.
EPAC1 antagonist = antagonists of human EPAC1; O95398; EPAC1 GEF assay, Rap1b-BODIPY-GDP exchange fluorescence; Potency, µM (doses to about 115 µM), for the others: at the top dose activity change, negative = inhibition, actives largely listed as inhibitors; 360,000 tested, 0.14% active; AID 720709;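 note: plate controls were vehicle for no effect and positive control for full effect; nearly all actives have a fitted effect of over 50% in size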
EPAC1 ag = activates human EPAC1 exchange factor; O95398; EPAC1 agonist qHTS, biochemical assay; response scale: 100% = response to 6.5 mM cAMP; Potency, µM (series often up to 154 µM), inactives show at the highest dose activation, actives largely listed as activators; 360,000 tested, 0.073% active; note: nearly all actives have a fitted effect of over 60% in size
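Read-out is the fluorescence drop as BODIPY-GDP leaves Rap1B (480 nm excitation, 540 nm emission), recorded every 5 minutes over 30 minutes. Reactions held 100 nM EPAC1, 250 nM Rap1B–BODIPY-GDP and 50 uM GDP, with 6.5 mM cAMP setting full activation.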
EPAC2 agonist = activates human EPAC2 exchange factor; Potency, µM (series often up to 154 µM), for inactives: at the highest dose activation, usual class: activators; EPAC2 activation, biochemical qHTS; response scale: 100% = 6.5 mM cAMP response; 360,000 tested, 0.079% active; Q8WZA2; note: nearly all actives have a fitted effect of over 50% in size
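Nucleotide exchange monitored as fluorescence drop when BODIPY-GDP leaves Rap1B. Reaction: 100 nM EPAC2, 250 nM RAP1B-BODIPY-GDP, 50 uM GDP, room temperature, kinetic read over 30 min. Activity expressed relative to 6.5 mM cAMP.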
RGS4 inhibitor = blocks human RGS4-accelerated GTP hydrolysis | Potency, µM (titrated, usually from 114 µM), for inactives: at the top dose activity change, negative = inhibition, actives largely listed as inhibitors | P49798 | Transcreener GDP fluorescence polarization, RGS4-accelerated GTP hydrolysis | 390,000 tested, 0.039% active | AID 504845; note: % is set by controls: 0 for no effect and ±100 for the full control effect; nearly all actives have a fitted effect of over 75% in size
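MLSMR compounds (23 nl, pin-transferred) preincubated 10 min at room temperature with a 500nM (2x) first reagent, then RGS4 at 900nM (2x) plus Transcreener GDP mix added; fluorescence polarization (620/688 nm) read before and after 90 min at 30 °C.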
BRCA1 expr up = activators of BRCA1 expression; 380,000 tested, 1.1% active; AID 624202; MCF7-BRCA1-FFLuc reporter, luminescence, 48 h; response scale: scaled: vehicle 0%, 10 µM genistein 100%; Potency, µM (highest dose often 46.1 µM), without a hit: top-dose activation, most hits filed as activators; note: nearly all actives have a fitted effect of over 80% in size
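Quantitative HTS in MCF7 cells stably reporting BRCA1 expression via firefly luciferase. Compound treatment lasts 48 h at 37 °C in phenol-red free MEM. Activation is expressed relative to genistein at 10 microM and DMSO.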
EPAC2 antag = antagonists of human EPAC2; Potency, µM (highest dose often 114 µM), for the others: at the highest dose activity, negative = inhibition, hits mostly inhibitors; Q8WZA2; EPAC2 GEF exchange of Rap1B-BODIPY-GDP, fluorescence; 360,000 tested, 0.18% active; note: % is set by controls: 0 for no effect and ±100 for the full control effect; nearly all actives have a fitted effect of over 45% in size
* = called active by the depositor; i = inactive; ? = inconclusive; · = no result shown; ! = not confirmed by another sample; [ ] = dose if it differs, or a comment. Calls come from the whole dose curve; as a rule, active = well fitted curve in the direction sought with a large enough effect; inconclusive = small, poorly fitted or top-dose-only effect, or another doubt; inactive = no such curve, though single readings can be large; an effect the other way counts as inactive or inconclusive. Potency is the fitted concentration of half-maximal effect.

SMILES	EPAC1 antagonist	EPAC1 ag	EPAC2 agonist	RGS4 inhibitor	BRCA1 expr up	EPAC2 antag
COc1ccc(N=Cc2c(O)n(-c3ccc(C)cc3)c(=O)[nH]c2=O)cc1	-7%	3%	-2%	-23%	9%	10%
CCOC(=O)c1ccc(N2Cc3ccccc3C2=NC(=O)c2cccc([N+](=O)[O-])c2)cc1	-12%	6%	0%	8%[11.4 µM]	5µM*	-8%
Oc1ccc(Cl)cc1Sc1cc(Cl)ccc1O	?	3%	3%	-2%	-81%	35µM*
O=C(C1CC(c2ccc(F)cc2)=NO1)N1CCC2(CC1)OCCO2 (stereo not drawn)	4%	5%	1%	-3%	7.9µM*	2%
Oc1ccc(Br)cc1CN1CCN(c2ccccc2)CC1	-8%	3%	2%	24%	-28%	-1%
N#Cc1ccc(NC(=O)CN2CCCCCC2)cc1Cl	-20%	7%	12%	23%	-1%	3%
CC(C)n1cnc2c(C(=O)N[C@H]3CN4CCC3CC4)cc(Cl)cc21	·	·	·	4.7µM*	·	·
Cn1c(O)c(/C=N/NC(=O)c2ccncc2)c(=O)n(C)c1=S	0%	15%	9%	15%	-36%	5%
N#CC(C#N)=NNc1ccc(S(N)(=O)=O)cc1	56µM*	0%	-1%	0%[11.4 µM]	13%	-28%
Nc1ccc2ccccc2c1	-1%	-5%	-6%	?	24%	6%
Cn1nc(-c2ccccc2)nc2c(=O)n(C)c(=O)nc1-2	·	·	·	-46%	-78%	·
CN1CC=C2C(C#N)=C(N)C(C#N)(C#N)C(c3ccncc3)C2C1 (stereo not drawn)	8%	28%	-1%	-10%[11.4 µM]	7%	-6%
COc1cc(N)c(Cl)cc1C(=O)N[C@@H]1CN2CCC1CC2	·	·	·	i	·	·
COC(=O)c1cncn1C(C)c1ccccc1 (stereo not drawn)	18%	8%	1%	5%	3%	0%
COC(=O)C1=C(c2ccccc2OCc2ccccc2)C[C@@H]2CC[C@H]1N2C(=O)NCCOc1ccccc1Cl	-6%	9%	10%	-9%	-65%	-4%
COc1ccc(NC(c2ccccc2F)P(=O)(Oc2ccccc2)Oc2ccccc2)cc1 (stereo not drawn)	-14%	7%	9%	-21%	-22%	-6%
COC(=O)C1=C(c2cccc(OCc3ccccc3)c2)C[C@@H]2CC[C@H]1N2C(=O)NCc1ccc(OC)cc1	-2%	11%	21%	5%	-59%	5%
O=C1C(=O)c2cccc3cccc1c23	14%	-6%	1%	20%	-65%	-3%
O=c1c2ccccc2nc(/C=C/c2ccccn2)n1-c1ccccc1	-1%	18%	10%	8%	-22%	1%
CC[C@@]1(C(=O)OC)N[C@H](CN(C)C(=O)Nc2ccc(OC)cc2)[C@@H]2C(=O)N(Cc3ccccc3)C(=O)[C@@H]21	-1%	4%	?	-15%	10µM*	-2%
CC[C@@H](CO)NC(=O)[C@@H]1C=C2c3cccc4c3c(cn4C)C[C@H]2N(C)C1	-1%	-2%	7%	19µM*!	-12%	10%
C[C@H](NC(=O)N1C[C@H]2C[C@@H](C1)c1cccc(=O)n1C2)C(=O)Nc1ccc(F)c(F)c1	-8%	-12%	-1%	-1%	24%	6%
Cc1cccc(OP(=O)(Nc2cccnc2)Oc2cccc(C)c2)c1	-10%	-20%	12%	-17%	-20%	-2%
CCN(CC)c1ccc(N=Cc2c(O)n(CCc3ccc(OC)c(OC)c3)c(=O)[nH]c2=O)cc1	-19%	16%	100µM*	-21%	-68%	4%
CC(C)CCOP(=O)(c1ccc(N(C)C)cc1)C(O)c1ccc(C(C)C)cc1 (stereo not drawn)	-14%	-18%	-15%	-16%	-36%	?
SMILES	EPAC1 antagonist	EPAC1 ag	EPAC2 agonist	RGS4 inhibitor	BRCA1 expr up	EPAC2 antag
COc1ccc(NC(=O)CCCn2c(=O)oc3ccccc32)cc1Cl	1%	-4%	2%	1%	7.1µM*	-1%
C=C1C(=O)O[C@@H]2C[C@@H](C)[C@@H]3C=CC(=O)[C@@]3(C)[C@@H](OC(=O)CC(=O)O[C@H]3[C@@H]4C(=C)C(=O)O[C@@H]4C[C@@H](C)[C@@H]4C=CC(=O)[C@]43C)[C@H]12	40µM*	-22%	-5%	-103%	-52%	?
CC(=O)C1=C(O)C2(C)c3c(O)c(C)c(O)c(C(C)=O)c3OC2CC1=O (stereo not drawn)	5%	13%	6%	·	-58%	14µM*
COc1cc(C(C)=O)ccc1OCc1cc(C(=O)N(C)CCC2CCCCO2)no1 (stereo not drawn)	-5%	0%	7%	-11%	3.5µM*	-6%
COc1ccc(NP2(=O)NCCCN2)cc1	10%	9%	9%	0%	-14%	5%
O=C(c1cc2ccccn2n1)N1CCN(Cc2ccccc2)CC1	17%	-3%	3%	-24%	10µM*	5%
CC(c1ccccc1)n1cncc1C(=O)O (stereo not drawn)	-2%	10%	-9%	15%	-5%	2%
COc1ccc2nc(NC3=NCCN3)sc2c1	10%	14%	6%	5%	1.3µM*	4%
Fc1ccccc1CSc1ncnc2c1ncn2C1CCCO1 (stereo not drawn)	-30%	3%	11%	11%	3.5µM*	-1%
COc1cc2c(cc1/C=C/[N+](=O)[O-])OCO2	-10%	-7%	2%	?	-27%	20%
CC(C)c1ccc(C(c2c(O)c3ccccc3oc2=O)c2c(O)c3ccccc3oc2=O)cc1	?	-7%	1%	·	-5%	45µM*
Nc1c2c(nc3sc4c(c13)CCCC4)CCCC2	?	-8%	-2%	4%	4.5µM*	7%
OCc1cnc[nH]1	-12%	-1%	4%	-8%[56.9 µM]	22%	-6%
COC(=O)C1=C(c2ccc(OC(F)(F)F)cc2)C[C@@H]2CC[C@H]1N2C(=O)NCCCOC(C)C	6%	-22%	0%	-7%	-4%	-9%
C[N+]12CCC(CC1)C(C(O)(c1ccccc1)c1cccs1)C2 (stereo not drawn)	14%	-4%	2%	1%	0%	10%
CCn1c(O)c(C=NCc2cccs2)c(=O)[nH]c1=O	-5%	1%	5%	-73%[56.9 µM]	20%	5%
O=C1C(=O)c2ccccc2-c2ccccc21	8.9µM*	-17%	21%	?	-79%	?
COc1ccc(CCn2c(O)c(C=Nc3ccc(F)cc3)c(=O)[nH]c2=O)cc1OC	-10%	2%	0%	-1%	-1%	-1%
COc1cccc(C2=NOC(C(=O)N3CCC4(CC3)OCCO4)C2)c1 (stereo not drawn)	-1%	3%	7%	16%	?	-8%
Cc1cc(/C=C2\C(=O)NC(=O)N(c3ccc(Cl)cc3)C2=O)c(C)n1-c1sc2c(c1C#N)CCCC2	50µM*	-9%	-11%	?	-13%	-10%
COCCCn1c(N)c(C(=O)OCCOC)c2nc3ccccc3nc21	2%	2%	-1%	-13%[11.4 µM]	2%	-3%
